For 42 compounds, Potency and activity change, negative = inhibition results are on record in PubChem BioAssay (NCATS).

Assay [1] is described as follows: Cytotoxicity counterscreen for inhibitors of SARS-CoV-2 cell entry (AID 1645845). Note: nearly all actives have a fitted effect of over 50% in size. Summed up:
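Counterscreen run in the same HEK293-ACE2 line as the pseudotyped-particle entry assay, without particles. Viability after 48 h at 37 C was read as ATP luminescence, scaled between cell-containing and cell-free wells.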
Background: A counterscreen serves to expose hits that act by an unwanted route or on another target.

Assay [2] in a line: Primary qHTS to identify inhibitors of SARS-CoV-2 cell entry (AID 1645846). Note: nearly all actives have a fitted effect of over 45% in size. Note: potency is the fitted concentration of half-maximal effect. Conditions: activity change, negative = inhibition: at 57.1 µM (top of the series) unless noted. Summed up:
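Data are normalized to wells receiving SARS-CoV-2-S pseudoparticles and those given bald particles. Entry signal was luciferase luminescence in stable hACE2 Expi293F cells, 48 hr post-infection, after 1 hr compound pretreatment.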

Assay [3] in a line: VSVG counterscreen qHTS to identify inhibitors of SARS-CoV-2 cell entry (AID 1645847). Note: nearly all actives have a fitted effect of over 65% in size. Note: potency is the fitted concentration of half-maximal effect. The gist of the method:
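Counterscreen using VSV-G (not spike) pseudotyped MLV particles on ACE2-expressing Expi293F cells after 1 h compound preincubation; infection ran 48 h at 37 °C. Data normalized to VSV-G PP and bald-PP wells.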

Values joined by “and” are separate entries in the source; they are usually repeats but may differ in a detail not shown here. Identical values can stand only once. Results filed as inconclusive are left out. Where a call stands in place of a potency, no number is given. Active and inactive are the calls of the source. Calls come from the whole dose curve.

Turning to `Cc1cc(C(C)(C)C)cc(C)c1CC1=NCCN1`, in assay [1], the Potency entry is “inactive”. Besides, in assay [2], the Potency result was “inactive” and the activity change, negative = inhibition is -16.7%.

As to `CCCCNc1cc(C(=O)O)cc(S(N)(=O)=O)c1Oc1ccccc1`, the Potency result in assay [1] and in assay [2] was “inactive” throughout. Also, in assay [2], the activity change, negative = inhibition is -16.4%.

As to `CCCN(CCC)C(=O)C(CCC(=O)O)NC(=O)c1ccccc1` (centres undefined), the Potency entry in assay [1] and in assay [2] was “inactive” each time. Further, the activity change, negative = inhibition in assay [2] stood at 2.74%.

Take `CC(=O)OCC(=O)[C@@]12N=C(C)O[C@@H]1C[C@H]1[C@@H]3CCC4=CC(=O)C=C[C@]4(C)[C@H]3[C@@H](O)C[C@@]12C`: the Potency entry in assay [1] is “inactive”. Further, in assay [2], the Potency entry is “inactive” and the activity change, negative = inhibition is -14%.

For `CN1CCCN=C1/C=C/c1cccs1`, the Potency result in assay [1] is “inactive”. The activity change, negative = inhibition in assay [2] is -29.2%.

With `CNC(=O)c1c(I)c(NC(=O)CCCCC(=O)Nc2c(I)c(C(=O)O)c(I)c(C(=O)NC)c2I)c(I)c(C(=O)O)c1I`, the Potency entry in assay [1] and in assay [2] was “inactive” each time.

Turning to `C[C@H]1C[C@H]2[C@@H]3CCC4=CC(=O)C=C[C@]4(C)[C@H]3C(=O)C[C@]2(C)[C@@]1(O)C(=O)CO`, in assay [1], the Potency entry was “inactive”. Further, in assay [2], the Potency entry is “inactive” and the activity change, negative = inhibition turned out to be 4.44%.

For the compound `CC[C@H](NC(C)C)[C@H](O)c1ccc(O)c2[nH]c(=O)ccc12`, the Potency entry in assay [1] is “inactive”. For the same compound, in assay [2], the Potency result is “inactive” and the activity change, negative = inhibition was 1.27%.

Consider `COc1ccc2[nH]c(S(=O)Cc3ncc(C)c(OC)c3C)nc2n1` (centres undefined), for which the Potency result in assay [1] is “inactive”. In assay [2], the Potency entry is “inactive” and the activity change, negative = inhibition is -10.1%.

On to `CCN(CC)CC(=O)Nc1c(C)cccc1C`, for which the Potency entry in assay [1] and in assay [2] was “inactive” throughout.

Turning to `C[C@]12CCC(=O)C=C1CC[C@@H]1[C@@H]2[C@@H](O)C[C@@]2(C)[C@H]1CC[C@]2(O)C(=O)CO`, the Potency entry in assay [1] was “inactive”. Also, in assay [2], the Potency result was “inactive” and the activity change, negative = inhibition is 4.28%.

In the case of `CCNC(=O)NCCCOc1cccc(CN2CCCCC2)c1`, the Potency entry in assay [1] and in assay [2] was “inactive” each time.

On to `COc1ccc(-c2cc(C(F)F)nn2-c2ccc(S(N)(=O)=O)cc2)cc1F`, for which the Potency result in assay [1] was “inactive”. Moreover, in assay [2], the activity change, negative = inhibition was 1.11%.

For the compound `CC(C)N=C(N)/N=C(\N)Nc1ccc(Cl)cc1`, the Potency entry in assay [1] and in assay [2] was “inactive” throughout.

As to `CCCc1cc(C(N)=S)ccn1`, in assay [1], the Potency result is “inactive”. For the same compound, in assay [2], the Potency entry is “inactive” and the activity change, negative = inhibition is -4.59%.

In the case of `CCN(CC)CCNC(C(=O)OCCC(C)C)c1ccccc1` (centres undefined), the Potency result in assay [1] is “inactive”. Also, the activity change, negative = inhibition in assay [2] was -14.1%.

Regarding `O=C(NC1CCN(CCc2c[nH]c3ccccc23)CC1)c1ccccc1`, the Potency result in assay [1] was “inactive”. The activity change, negative = inhibition in assay [2] is -25.8%.

Consider `C/C=C/C(=O)N(CC)c1ccccc1C`, for which, in assay [1], the Potency entry is “inactive”. In assay [2], the Potency result is “inactive” and the activity change, negative = inhibition was -9.15%.

Turning to `NC(CSCC(=O)O)C(=O)O` (centres undefined), the Potency entry in assay [1] is “inactive”. The activity change, negative = inhibition in assay [2] was 0.853%.

Take `FC(F)(F)C(F)(F)C(F)(F)C(F)(F)C(F)(F)C(F)(F)C(F)(F)C(F)(F)Br`: the Potency result in assay [1] is “inactive”. In addition, in assay [2], the activity change, negative = inhibition was -12.9%.

For `NCCc1cnc[nH]1`, the Potency entry in assay [1] was “inactive”. Further, in assay [2], the Potency entry was “inactive” and the activity change, negative = inhibition is 0.209%.

Regarding `OC[C@H]1O[C@@H](O[C@@H]2[C@@H](CO)O[C@](O)(CO)[C@H]2O)[C@H](O)[C@@H](O)[C@H]1O`, in assay [1], the Potency entry was “inactive”. Besides, in assay [2], the Potency result was “inactive” and the activity change, negative = inhibition was -4.13%.

As for `CCCCCCc1ccc(O)cc1O`, the Potency result in assay [1] is “inactive”. In assay [2], the activity change, negative = inhibition is -11.8%.

Take `CN1CC(=O)N2[C@H](c3ccc4c(c3)OCO4)c3[nH]c4ccccc4c3C[C@@H]2C1=O`: the Potency result in assay [1] was “inactive”. In addition, in assay [2], the Potency result is “inactive” and the activity change, negative = inhibition is -9.6%.

Regarding `C#CCN(C)Cc1ccccc1`, the Potency result in assay [1] and in assay [2] was “inactive” in each case.

For the compound `O=C1O[C@H]([C@@H](O)CO)C(O)=C1O`, the Potency result in assay [2] is “inactive”.

In the case of `CN(C)[C@@H](CCOc1cccc2ccccc12)c1ccccc1`, in assay [2], the Potency is 10 µM (active).

Regarding `CCCCC(CC)COC(=O)C(C#N)=C(c1ccccc1)c1ccccc1` (centres undefined), in assay [1], the Potency result was “inactive”. In addition, the Potency in assay [3] was 21.5 µM (active).

As to `COC(=O)Nc1nc2ccc(S(=O)c3ccccc3)cc2[nH]1` (centres undefined), in assay [1], the Potency entry is “inactive”. The Potency in assay [3] was 24.1 µM (active).

Regarding `Nc1ccc2cc3ccc(N)cc3nc2c1`, the Potency in assay [2] was 7.94 µM (active).

On to `CN1CCC(=C2c3ccccc3CCc3sccc32)CC1`, for which the Potency entry in assay [1] was “inactive”. For the same compound, the values for the Potency in assay [2] and in assay [3] were 14.1 µM (active) and 12.1 µM (active), respectively.

Consider `O=C(NCC1CN(c2ccc(N3CCOCC3=O)cc2)C(=O)O1)c1ccc(Cl)s1` (centres undefined), for which the Potency result in assay [1] was “inactive”. In addition, in assay [2], the activity change, negative = inhibition is -26.5% and -55.1%. The Potency in assay [3] was 1.71 µM (active).

Consider `COC(=O)C1=C(C)NC(COC(N)=O)=C(C(=O)OC(C)C)C1c1cccc(Cl)c1Cl` (centres undefined), for which the activity change, negative = inhibition in assay [2] was -3.4%.

With `CN(C(=O)c1c(O)c2ccccc2n(C)c1=O)c1ccccc1`, the Potency result in assay [1] and in assay [3] was “inactive” each time. Moreover, the activity change, negative = inhibition in assay [2] was -55.9%.

For the compound `CCC(=O)O[C@]1(C(=O)CCl)[C@@H](C)C[C@H]2[C@@H]3CCC4=CC(=O)C=C[C@]4(C)[C@@]3(F)[C@@H](O)C[C@@]21C`, the Potency entry in assay [1] is “inactive”. In assay [2], the Potency result is “inactive” and the activity change, negative = inhibition is -9.65%.

Take `CN(Cc1ccc(C(C)(C)C)cc1)Cc1cccc2ccccc12`: in assay [2], the activity change, negative = inhibition worked out at 2.25%.

With `CC(=O)OCC1=C(C(=O)O)N2C(=O)[C@@H](NC(=O)CSc3ccncc3)[C@H]2SC1`, in assay [2], the Potency result is “inactive”.

Regarding `CN(C)CCOC(c1ccccc1)c1ccc(Br)cc1` (centres undefined), the Potency entry in assay [1] was “inactive”. Further, the activity change, negative = inhibition in assay [2] was -67.2%. Further, the Potency in assay [3] is 2.71 µM (active).

As to `CCCCCCCCCCCCCCCCCCNC(=O)OC1CCN(C(=O)OC[C@H](COC(=O)N(Cc2cccc[n+]2CC)C(=O)c2ccccc2OC)OC)CC1`, the Potency in assay [2] was 10 µM (active).

Turning to `O=C(CCCN1CCN(c2ccc(F)cc2)CC1)NC1c2ccccc2CSc2ccccc21` (centres undefined), the Potency result in assay [1] is “inactive”. The Potency in assay [3] was 1.71 µM (active).

For the compound `COc1cccc2c1C(=O)c1c(O)c3c(c(O)c1C2=O)C[C@@](O)(C(C)=O)C[C@@H]3O[C@H]1C[C@H](N)[C@H](O)[C@H](C)O1`, the activity change, negative = inhibition in assay [2] was -92.1% and -98%.

On to `CCCOc1ccc2nc(NC(=O)OC)[nH]c2c1`, for which the Potency result in assay [1] is “inactive”. For the same compound, the Potency in assay [3] was 0.607 µM (active).
